Test results taken from PubChem BioAssay (NCATS).
“And” between values parts separate entries of the source, which are not always exact repeats. Equal entries are not always repeated. Results filed as inconclusive are left out. Where a structure was tested more than once in an assay, its records may differ in their call. The source made the active and inactive calls. Unless noted, the call rests on the fitted dose curve; in most records, active means well fitted curve in the direction sought with a large enough effect; inconclusive means small, poorly fitted or top-dose-only effect, or another doubt; inactive means no such curve, though single readings can be large; an effect the other way counts as inactive or inconclusive.

Legend:
[1] = NS1 protein of Zika virus - qHTS assay to identify small molecule inhibitors in human HEK 293 cells (AID 1347053); further: nearly all actives have a fitted effect of over 55% in size; further: potency means the concentration at half of the fitted maximal effect
Outline: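 Following 20 h seeding, HEK 293 cells took compound, then 1 h later ZIKV MR766 (MOI = 0.5). Incubation ran 24 h at 37 C before TR-FRET detection of NS1; a drop in signal indicates inhibition.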

[2] = qHTS for Inhibitors of the Functional Ribonucleoprotein Complex (vRNP) of Lassa (LASV) Arenavirus: LASV Primary Screen - GLuc reporter signal (AID 1347082; calls by dose curve; tested in HEK293 reporter line; further: nearly all actives have a fitted effect of over 60% in size; further: potency means the concentration at half of the fitted maximal effect)
[3] = qHTS for Inhibitors of the Functional Ribonucleoprotein Complex (vRNP) of Lassa (LASV) Arenavirus: Viability assay - alamar blue signal for LASV Primary Screen (AID 1347083; calls by dose curve; tested in HEK293 reporter line; further: nearly all actives have a fitted effect of over 80% in size; further: potency means the concentration at half of the fitted maximal effect)
[4] = qHTS for Inhibitors of the Functional Ribonucleoprotein Complex (vRNP) of Lymphocytic Choriomeningitis Arenaviruses (LCMV): Viability assay - alamar blue signal for LCMV Primary Screen (AID 1347085; calls by dose curve; tested in HEK293 reporter line; further: nearly all actives have a fitted effect of over 80% in size; further: potency means the concentration at half of the fitted maximal effect)
[5] = biological target: Nucleoprotein (Lymphocytic choriomeningitis virus (strain Armstrong)) (UniProt P09992); assay: qHTS for Inhibitors of the Functional Ribonucleoprotein Complex (vRNP) of Lymphocytic Choriomeningitis Arenaviruses (LCMV): LCMV Primary Screen - GLuc reporter signal (AID 1347086; calls by dose curve; further: nearly all actives have a fitted effect of over 70% in size; further: potency means the concentration at half of the fitted maximal effect)
[6] = qHTS of pediatric cancer cell lines to identify multiple opportunities for drug repurposing: Primary screen for TC32 cells (AID 1347089); further: nearly all actives have a fitted effect of over 60% in size; further: potency means the concentration at half of the fitted maximal effect
Outline: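 In the primary qHTS, MIPE compounds were tested at 11 concentrations (0.78 nM to 46 µM) and NPC compounds at 8 (0.59 nM to 46 µM) on TC32 cells for 48 h. CellTiter-Glo luminescence gave viability.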

[7] = qHTS of pediatric cancer cell lines to identify multiple opportunities for drug repurposing: Primary screen for DAOY cells (AID 1347090); further: nearly all actives have a fitted effect of over 55% in size; further: potency means the concentration at half of the fitted maximal effect
Outline: (§1)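 Eight- or eleven-point concentration series, 48 h treatment at 37 degrees C in growth media; readout CellTiter-Glo luminescence. Potency and efficacy were taken from the concentration-response curves.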

[8] = qHTS of pediatric cancer cell lines to identify multiple opportunities for drug repurposing: Primary screen for SJ-GBM2 cells (AID 1347091); further: potency means the concentration at half of the fitted maximal effect
Outline: as §1

[9] = qHTS of pediatric cancer cell lines to identify multiple opportunities for drug repurposing: Primary screen for SK-N-MC cells (AID 1347093); further: potency means the concentration at half of the fitted maximal effect
Outline: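 Metabolically active cells were quantified by ATP-dependent luminescence (CellTiter-Glo, 15 min at room temperature) following 48 h treatment. Cells had been plated at 500-1,000 per well and settled for 5 h beforehand.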

[10] = qHTS of pediatric cancer cell lines to identify multiple opportunities for drug repurposing: Primary screen for BT-37 cells (AID 1347094); further: potency means the concentration at half of the fitted maximal effect
Outline: (§2)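 500-1,000 cells/well; 5 h pre-incubation 37 °C/5% CO2; compound pinned; 48 h; CellTiter-Glo, 15 min RT; luminescence. MIPE 11-pt from 0.78 nM, NPC 8-pt from 0.59 nM final. Bortezomib 2.3 µM final as positive control.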

[11] = qHTS of pediatric cancer cell lines to identify multiple opportunities for drug repurposing: Primary screen for NB-EBc1 cells (AID 1347095); further: potency means the concentration at half of the fitted maximal effect
Outline: as §2

[12] = qHTS of pediatric cancer cell lines to identify multiple opportunities for drug repurposing: Primary screen for U-2 OS cells (AID 1347096); further: nearly all actives have a fitted effect of over 50% in size
Outline: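 Cells (500-1,000/well) in growth media were settled 5 h at 37 degrees C, then given compounds for 48 h. Viability was read as CellTiter-Glo luminescence. Primary runs used MIPE at 11 points (0.78 nM-46 µM) and NPC at 8 points (0.59 nM-46 µM); follow-ups used 11 points.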

[13] = qHTS of pediatric cancer cell lines to identify multiple opportunities for drug repurposing: Primary screen for Saos-2 cells (AID 1347097); further: nearly all actives have a fitted effect of over 40% in size; further: potency means the concentration at half of the fitted maximal effect
Outline: as §2

[14] = qHTS of pediatric cancer cell lines to identify multiple opportunities for drug repurposing: Primary screen for A673 cells (AID 1347092); further: nearly all actives have a fitted effect of over 45% in size; further: potency means the concentration at half of the fitted maximal effect
Outline: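 48 h compound exposure, A673, 500-1,000 cells/well, 37 degrees C/5% CO2. MIPE: 11-point, 0.78 nM-46 µM; NPC: 8-point, 0.59 nM-46 µM (final). Readout CellTiter-Glo luminescence after 15 min RT.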

Measured: Potency

Chain of Nucleoprotein (Lymphocytic choriomeningitis virus (strain Armstrong)) (P09992 whole entry, looked up): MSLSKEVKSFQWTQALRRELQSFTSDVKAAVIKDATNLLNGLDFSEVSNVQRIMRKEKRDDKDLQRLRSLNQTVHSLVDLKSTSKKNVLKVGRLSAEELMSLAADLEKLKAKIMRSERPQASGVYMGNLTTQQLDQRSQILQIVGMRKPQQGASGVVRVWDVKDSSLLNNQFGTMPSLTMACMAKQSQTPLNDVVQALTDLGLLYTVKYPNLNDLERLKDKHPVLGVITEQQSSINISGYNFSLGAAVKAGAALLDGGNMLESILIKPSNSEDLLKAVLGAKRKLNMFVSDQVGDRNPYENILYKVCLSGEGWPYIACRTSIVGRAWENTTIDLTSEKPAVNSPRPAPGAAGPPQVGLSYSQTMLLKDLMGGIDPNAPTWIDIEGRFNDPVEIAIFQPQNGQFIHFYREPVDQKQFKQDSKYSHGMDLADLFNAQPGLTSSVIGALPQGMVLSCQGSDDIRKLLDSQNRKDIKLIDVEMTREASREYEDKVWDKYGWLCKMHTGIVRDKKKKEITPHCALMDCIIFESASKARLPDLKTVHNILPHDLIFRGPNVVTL

C=CCOC(Cn1ccnc1)c1ccc(Cl)cc1Cl (centres undefined)
not listed: [14]
inactive: all other assays above

OC(O)C(Cl)(Cl)Cl
not listed: [7]
inactive: all other assays above

O=C(NC(=O)c1c(F)cccc1F)Nc1cc(Cl)c(OC(F)(F)C(F)C(F)(F)F)cc1Cl (centres undefined)
not listed: [8] | [10] | [12]
inactive: all other assays above

OC(c1ccccc1)(c1ccccc1)C1CCNCC1
not listed: [7]
inactive: all other assays above

CC(Cc1ccccc1)NCc1ccccc1Cl (centres undefined)
not listed: [9] | [11] | [12] | [13] | [14]
inactive: all other assays above

Nc1ccc(Cl)cc1C(=O)c1ccccc1F
not listed: [6] | [9] | [11] | [13] | [14]
inactive: all other assays above

C[C@]12CC[C@H]3[C@@H](CCC4=CC(=O)CC[C@@]43C)[C@@H]1CC[C@@H]2C(=O)O
not listed: [7]
inactive: all other assays above

CNC(=O)NC(O)C(Cl)(Cl)Cl (centres undefined)
not listed: [7] | [11] | [14]
inactive: all other assays above

O=C(CCl)c1ccc(Cl)cc1Cl
inactive: [1] | [2] | [3] | [4] | [5] | [6] | [12]

CCCOC(=O)Cc1ccc(OCC(=O)N(CC)CC)c(OC)c1
not listed: [7] | [11]
inactive: all other assays above

CNC(C)Cc1ccccc1OC (centres undefined)
not listed: [6] | [9] | [11] | [13] | [14]
inactive: all other assays above

Oc1ccc([C@H]2CNCc3c2ccc(O)c3O)cc1O
not listed: [7] | [9] | [11] | [13] | [14]
inactive: all other assays above

CCOC(=O)NC(O)C(Cl)(Cl)Cl (centres undefined)
not listed: [6] | [13]
inactive: all other assays above

CCC(=O)O[C@H]1CC[C@H]2[C@@H]3CCC4=CC(=O)CC[C@]4(C)[C@H]3CC[C@]12C
not listed: [6] | [9]
inactive: all other assays above

CCOC(=O)NC(C)(C)Cc1ccc(Cl)cc1
not listed: [7] | [13] | [14]
inactive: all other assays above

NCc1cccnc1
not listed: [6] | [14]
inactive: all other assays above

C1CN2CCC1CC2
not listed: [7] | [11]
inactive: all other assays above

O=C(O)Cc1ccccc1
not listed: [7] | [9] | [11]
inactive: all other assays above

Cc1nc2ccccc2c(=O)n1-c1ccccc1Cl
not listed: [6] | [11] | [13]
inactive: all other assays above

CCN(CC)Cc1nccn1-c1ccc([N+](=O)[O-])cc1C(=O)c1ccccc1Cl
not listed: [6] | [9]
inactive: all other assays above

C[C@]12CC[C@H]3[C@@H](CC=C4C[C@@H](O)CC[C@@]43C)[C@@H]1CC[C@@H]2O
not listed: [7]
inactive: all other assays above

CC(C)[N+](C)(CCC(C(N)=O)(c1ccccc1)c1ccccc1)C(C)C
not listed: [6]
inactive: all other assays above

C[C@H]1C(=O)O[C@@H]2CCN3CC=C(COC(=O)[C@](C)(O)[C@]1(C)O)[C@H]23
not listed: [6] | [9] | [11]
inactive: all other assays above

CNC(C)Cc1ccc2c(c1)OCO2 (centres undefined)
active: [7] 47400 nM
not listed: [6] | [9] | [11] | [13] | [14]
inactive: all other assays above

ClCc1cccc(Cl)c1
not listed: [6]
inactive: all other assays above

CCOC(=O)C1(c2ccccc2)CCN(CCc2ccc(N)cc2)CC1
not listed: [6]
inactive: all other assays above

CN1C(=O)CN=C(c2ccccc2)c2cc(Cl)ccc21
not listed: [6] | [14]
inactive: all other assays above

CCC1(c2ccccc2)CCC(=O)NC1=O (centres undefined)
not listed: [6] | [13]
inactive: all other assays above

C[C@@H]1C[C@@H]([C@H](O)CC2CC(=O)NC(=O)C2)C(=O)[C@@H](C)C1
active: [2] 968 nM | [3] 158 nM and 432 nM | [4] 1090 nM | [5] 1370 nM | [6] 664 nM and 523 nM | [8] 266 nM and 235 nM | [14] 668 nM and 372 nM | [9] 84.1 nM and 74.3 nM | [10] 437 nM and 385 nM | [13] 1870 nM
inactive and 93.5 nM (active): [1]

CC(C)=C[C@@H]1[C@@H](C(=O)OCc2coc(Cc3ccccc3)c2)C1(C)C
not listed: [6] | [9]
inactive: all other assays above

C=CC[C@]1(O)CC[C@H]2[C@@H]3CCC4=CC(=O)CCC4=C3C=C[C@@]21C
not listed: [7] | [9] | [10] | [14]
inactive: all other assays above

c1ccc2nc(N3CCNCC3)ccc2c1
not listed: [6] | [9] | [14]
inactive: all other assays above

O=C1CN2CCOC2(c2ccccc2Cl)c2cc(Cl)ccc2N1 (centres undefined)
not listed: [6] | [14]
inactive: all other assays above

CN1C(=O)[C@@H](NC(=O)c2cc3ccccc3[nH]2)N=C(c2ccccc2)c2ccccc21
active: [14] 6.68 µM | [13] 10600 nM
not listed: [7] | [8] | [9]
inactive: all other assays above

CCOC(C(=O)OCCN(C)C)(c1ccccc1)c1ccccc1
not listed: [7] | [9] | [11] | [14]
inactive: all other assays above

CC[C@H]1C[C@@H]2C[C@H]3c4[nH]c5ccc(OC)cc5c4CCN(C2)[C@@H]13
inactive: [1] | [2] | [3] | [4] | [5] | [6] | [8] | [12]

COP(=S)(OC)Oc1ccc(Sc2ccc(OP(=S)(OC)OC)cc2)cc1
not listed: [7] | [11]
inactive: all other assays above

C[C@@H]1O[C@@H](O[C@@H]2C=C3CC[C@@H]4[C@H](CC[C@]5(C)[C@@H](c6ccc(=O)oc6)CC[C@]45O)[C@@]3(C)CC2)[C@H](O)[C@H](O)[C@H]1O
inactive: [1] | [2] | [3] | [4] | [5]
active: [6] 3.3 nM | [8] 6.7 nM | [14] 0.0027 µM | [9] 1 nM | [10] 2.5 nM | [11] 11.9 nM | [13] 3.8 nM

COc1ccc(CN2CCNCC2)c(OC)c1OC
not listed: [6]
inactive: all other assays above

Cc1cccc(Cc2cnc[nH]2)c1C
active: [13] 29900 nM
not listed: [7] | [14]
inactive: all other assays above

Cc1c(Cl)c(=O)oc2cc(OP(=O)(OCCCl)OCCCl)ccc12
not listed: [7] | [11]
inactive: all other assays above

CC(Cc1ccccc1)NCCCCl (centres undefined)
not listed: [6]
inactive: all other assays above

CNC(=O)Oc1cccc2ccccc12
not listed: [6]
inactive: all other assays above

O=C(CCCCl)c1ccc(F)cc1
not listed: [6]
inactive: all other assays above

CN1[C@@H]2CC[C@H]1CC(OC(=O)c1cc(Cl)cc(Cl)c1)C2 (some centres undefined)
active: [9] 1 nM | [13] 75000 nM
not listed: [7] | [10] | [14]
inactive: all other assays above

O=C(N[C@@H]1N=C(c2ccccc2F)c2cccc3c2N(CC3)C1=O)c1cc2ccccc2[nH]1
not listed: [3] | [7] | [9] | [13] | [14]
inactive: all other assays above

CC(=O)Oc1ccc(C2(c3ccc(OC(C)=O)cc3)Oc3ccccc3NC2=O)cc1
inactive: [2]
